In the library only some 14% were active in any assay of this set; here they are far more common.
FBPA Giardia inh – inhibitors of Giardia lamblia fructose-1,6-bisphosphate aldolase; actives 0.71% (n = 290,000); A8B2U2; Potency, µM (doses to about 59.6 µM), for inactives: at the top dose activity, negative = inhibition, most hits filed as inhibitors; purified Giardia FBPA; AID 2451; further: potency means the concentration at half of the fitted maximal effect; on the % scale 0 is the no-effect control and ±100 the full control effect; nearly all actives have a fitted effect of over 55% in size
Target sequence (A8B2U2 whole entry, looked up): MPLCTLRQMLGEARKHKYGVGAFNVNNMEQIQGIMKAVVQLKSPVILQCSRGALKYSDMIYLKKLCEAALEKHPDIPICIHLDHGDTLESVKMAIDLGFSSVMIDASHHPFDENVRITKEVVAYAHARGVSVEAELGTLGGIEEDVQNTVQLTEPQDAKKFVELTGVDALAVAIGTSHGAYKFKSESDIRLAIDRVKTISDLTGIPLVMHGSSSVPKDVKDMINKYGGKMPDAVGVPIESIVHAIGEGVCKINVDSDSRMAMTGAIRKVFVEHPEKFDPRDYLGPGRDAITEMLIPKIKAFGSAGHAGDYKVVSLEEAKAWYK
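Giardia FBPA (40 nM reagent) was preincubated 10 min at RT with compound (up to 57.5 uM final), then substrate plus GAPDH/TPI/NAD/arsenate coupling system with diaphorase/resazurin was added; resorufin fluorescence (525/598 nm) was read after 20 min.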
CHX counter – counter-screen for Shiga toxin inhibitors: cycloheximide protein synthesis inhibition. actives 12% (n = 300,000). cell reporter, cycloheximide protein synthesis inhibition counterscreen. AID 2314. max response, %; in the data active means max response mostly above about 13%, no sharp cut-off; inactive means mostly below about 14%; further: read at 38.3 µM for the half of the compounds with a filed dose; 0% is about no effect
NS1 function inh – inhibitors of influenza NS1 protein function; Potency, µM (highest dose often 46.1 µM), for inactives: top-dose activity, positive = more growth; actives 0.4% (n = 270,000); AID 2326; calls by dose curve; further: potency means the concentration at half of the fitted maximal effect; actives are rising curves; nearly all actives have a fitted effect of over 50% in size
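Growth recovery, yeast-based: influenza A NS1 expressed in S. cerevisiae causes slow growth, and suppressors are detected by OD600. The parent strain without NS1 is used as positive control.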
Shiga toxin inh – blocks Shiga toxin action in Vero cells | inhibition, % at 38.7 µM | AID 2315 | Vero cells, Shiga toxin protein synthesis inhibition reporter | actives 9.2% (n = 290,000); in the data active means inhibition mostly above about 28%, no sharp cut-off; inactive means mostly below about 43%; further: 0% is about no effect
LmPK inhibitor – LmPK (Leishmania mexicana) enzyme inhibition | purified LmPK, Kinase-Glo ATP luminescence, 1 h | Potency, µM (doses to about 57.5 µM), without a hit: top-dose activity change, negative = inhibition, usual class: inhibitors | actives 0.37% (n = 290,000) | AID 1721; further: potency means the concentration at half of the fitted maximal effect; on the % scale 0 is the no-effect control and ±100 the full control effect
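In 50 mM imidazole pH 7.2 with 7 mM MgCl2, LmPK (0.1 nM) turned over PEP (0.5 mM) and ADP (0.1 mM) for 1 h at room temperature. Luciferase read-out of ATP.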
The depositor's hits bear a star; ? = inconclusive; nt = no result shown; + = active, no number; [ ] = dose if it differs, or a comment. Unless noted, the call rests on the fitted dose curve; in most records, active means well fitted curve in the direction sought with a large enough effect; inconclusive means small, poorly fitted or top-dose-only effect, or another doubt; inactive means no such curve, though single readings can be large; an effect the other way counts as inactive or inconclusive.

SMILES	FBPA Giardia inh	CHX counter	NS1 function inh	Shiga toxin inh	LmPK inhibitor
NCCC[C@@H](CC(=O)N[C@@H]1CCCC[C@H]1C(=O)N[C@H](CC(=O)N[C@@H](CCC(=O)O)CC(=O)O)Cc1ccccc1)NC(=O)C[C@H](CO)NC(=O)[C@@H]1CCCC[C@H]1N	-27%	nt	nt	nt	nt
CC(C)CC(=O)NC(C)C(c1cccs1)N1CCOCC1 (stereo unspecified)	6%	2	-6%	-7	-2%
CCCOC(=O)c1cccc(NC(=O)C(C)(C)C)c1	8%	18*	-47%	32*	-4%
Cc1cc(N/N=C/c2cccc(Cl)c2)nc(-n2nc(C)cc2C)n1	10%	-3	8%	2	11%
CCN(CC)Cc1c(O)ccc2c(=O)c(-c3ccccc3)coc12	3%	31*	14%	nt	-14%
COc1ccc2occ(C(=O)c3cccs3)c2c1	0%	40*	-91%	96*	-13%
Cc1cc(F)ccc1S(=O)(=O)N1CCCOC1CNC(=O)C(=O)NCc1ccc2c(c1)OCO2 (stereo unspecified)	nt	-1	6%	7	-2%
Cc1ccc2nc(-c3ccc(NC(=O)CN4CCN(c5ccccn5)CC4)cc3)sc2c1	-2%	29*	1%	90*	1%
Cc1ccc(S(=O)(=O)N/N=C/c2ccccc2O)cc1[N+](=O)[O-]	11%	39*	nt	69*	1%
CCC1(C)Cc2c(sc(NC(=S)NC(=O)c3ccccc3)c2C#N)CO1 (stereo unspecified)	-3%	11	8%	-1	4%
CC(C)c1ccc(OCC(=O)NC2CCCC2)cc1	6%	34*	-39%	63*	-1%
C/C(=N\NC(=O)c1ccc(N)cc1)C1CC1	nt	40*	5%	39*	-8%
COc1ccc2c(c1)O[C@H](c1ccc3c(c1)OCO3)[C@@H](OC(=O)NS(=O)(=O)c1ccc(F)cc1)C2=O	0%	nt	nt	nt	nt
COCC1=Cc2cc3c(cc2C(C(C(=O)OC)C(=O)OC)N1C(=O)OC)OCO3 (stereo unspecified)	3%	nt	nt	nt	-13%[11.5 µM]
CSc1ccc(NC(=O)Nc2cccn(Cc3ccccc3)c2=O)cc1	-3%	29*	-7%	64*	-4%
CC(NC(=O)c1ccccc1Cl)C1COc2ccccc2O1 (stereo unspecified)	3%	31*	-1%	51*	2%
COc1ccc(Nc2ccc3c(c2)=NC2(CCCCC2)[N+]=3[O-])cc1	?	26*	-60%	59*	?
CC(NS(=O)(=O)c1ccccc1)C1COc2ccccc2O1 (stereo unspecified)	-1%	31*	-11%	2	7%
COC(=O)/C(=C\c1ccc(O)cc1)c1nc2ccccc2[nH]1	-11%	35*	nt	60*	0%
CN(c1cccc(NC(=O)c2ccccc2N(C)S(=O)(=O)c2ccccc2)c1)S(C)(=O)=O	6%	-3	-6%	9	3%
O=C(c1cccs1)N1N=C(c2ccccc2)CC1c1ccccc1O (stereo unspecified)	0%	-1	12%	3	-6%
CCCc1cc(=O)n2[nH]c(-c3cccc(Br)c3)cc2n1	-17%	36*	-2%	64*	-1%
Cc1ccc2nc(-c3cccc(Br)c3)cc(C(=O)NC3=NCCS3)c2c1	-8%	15	11%	76*	5%
COc1ccc(-c2nnc(SCC(=O)N3CCCCC3)o2)cc1	nt	12	-1%	26	-8%
Cc1nn(C)cc1CNC(=O)Nc1ccc(Br)cc1Cl	1%	5	-2%	19	5%
SMILES	FBPA Giardia inh	CHX counter	NS1 function inh	Shiga toxin inh	LmPK inhibitor
CCCOc1ccc(-c2nnn(CC(=O)OCC)n2)cc1	3%	20*	-70%	44	2%
CCN1C(=O)/C(=C2/C=Cc3ccccc3N2C)OC1=S	5%	37*	-111%	44	-16%
CCN(Cc1ccncc1)Cc1nc(-c2ccc(C(=O)OC)cc2)no1	3%	-1	3%	-6	3%
COc1ccc(C(=O)c2coc3ccc(OC(C)=O)cc23)cc1	3%	27*	-3%	72*	-7%
CC1CCN(C(=O)CSc2nc3c(c(=O)n2C)SC(C)C3)CC1 (stereo unspecified)	nt	-5	-8%	-11	3%
CCOC(=O)NCc1ccc2c(c1)cc(C)n2C	1%	15*	16%	23	-3%
Cc1nc2cc(NC(=O)C3COc4ccccc4O3)ccc2s1 (stereo unspecified)	2%	61*	-14%	54*	-3%
C=CCNc1oc(-c2cccc3ccccc23)nc1C#N	5%	46*	-5%	45*	4%
O=C(CCC(=O)N1CCOc2ccccc21)NC1CCCCCC1	8%	6.6*	-5%	13	2%
COc1ccc(CNc2ncncc2-c2ccoc2)c(OC)c1	-3%	nt	nt	nt	nt
CN(CCOc1ccccc1)C(=O)C1CCN(C(=O)c2ccc(F)cc2)CC1	nt	8	-1%	-9	-6%
Cc1c(C(=O)Nc2cc(F)cc(F)c2)cnn1-c1ccccc1	-2%	52*	-32%	nt	-2%
O=C(NCCCc1ccccc1)Nc1cccc(Cl)c1	-9%	35*	-57%	24*	1%
CCc1ccc(C(=O)Cc2cc3cccc(OC)c3oc2=O)cc1	10%	28*	-1%	64*	-3%
Cc1cccc(OCCCc2c(C)n[nH]c2C)c1	-7%	1	-54%	-8	8%
CN(CCC#N)C(=S)Nc1ccc(Oc2ccccc2)cc1	2%	-2	16%	-14	-3%
CCN(CC)C1CCN(C(=O)CCn2nnnc2CN2CCOCC2)C1 (stereo unspecified)	-4%	-2	1%	8	-5%
COc1ccccc1NC(=O)CN1CCN(CC(=O)Nc2ccc(C)c(F)c2)CC1	-2%	-1	-12%	-9	0%
O=C(Nc1ccc(NC(=O)c2cccs2)cc1)c1ccc(Br)o1	-11%	14	-4%	28	-10%
CCN(CC)C(=O)c1[nH]cnc1C(=O)NCC(=O)OC(C)(C)C	?	-1	-11%	-5	-5%
Cc1ccc(-n2ncc3c(NCc4cccnc4)ncnc32)cc1C	0%	45*	-21%	115*	10%
COc1ccc(/C=C/c2ccc3cccc(O)c3n2)c(OC)c1OC	6%	39*	-77%	113*	1%
CN(C(=S)Nc1ccc(Oc2ccccc2)cc1)C1CCCCC1	-3%	22*	9%	-3	3%
CCOc1ccc(/C(O)=C2/C(=O)C(=O)N(c3ncccn3)C2c2ccc(C)cc2)cc1 (stereo unspecified)	19%	-1	4%	-1	0%
COC(=O)C(NC(=O)c1ccco1)(Nc1cc(C)ccn1)C(F)(F)F (stereo unspecified)	?	-3	4%	-4	4%
SMILES	FBPA Giardia inh	CHX counter	NS1 function inh	Shiga toxin inh	LmPK inhibitor
CCOc1ccc(OCc2cccc(C(=O)N3CCCCCC3)c2)cc1	4%	65*	nt	+	-6%
CCOC(=O)c1c(NC(=O)c2ccco2)sc(C(=O)N2CCCC2)c1C	2%	3	-12%	-16	0%
COc1ccc(-c2nc3ccccc3nc2-c2ccccc2)cc1	1%	-2	1%	-11	7%
C[C@@H](CS(=O)(=O)Cc1ccccc1)C(N)=O	nt	nt	-3%	nt	nt
CC(CC(=O)Nc1nnc(C(C)(C)C)s1)c1ccccc1 (stereo unspecified)	7%	-2	7%	-8	9%
C=CCN(c1ccc(C(=O)OC)cc1)S(=O)(=O)c1ccccc1	5%	33*	nt	92*	8%
Cc1ccc2c3c([nH]c2c1C)-c1nonc1CC3	-12%	20*	3%	44*	1%

Screening results: PubChem, National Center for Advancing Translational Sciences (NCATS)
